Experimental data as given in the antibiotic and cytotoxicity screens of Wong et al. (2023).
About 3,300 (8.5%) of roughly 39,000 compounds were called active. This is one part of a sample in which actives are shown more often than they occur.

These compounds were tested on HepG2 (assay: cytotoxicity call (relative viability < 0.9)). Conditions: 10 µM.

Row | Compound | cytotoxicity call
1 | C[C@@H]1CN([C@@H](C)CO)C(=O)c2cc(NC(=O)C3CCCCC3)ccc2O[C@@H](C)CCCCO[C@@H]1CN(C)C(=O)Nc1ccc(C(F)(F)F)cc1 | inactive
2 | C[C@@H]1CN([C@H](C)CO)C(=O)c2cc(C#CC(C)(C)O)cnc2O[C@H]1CN(C)Cc1cccc(C(=O)O)c1 | inactive
3 | C[C@@H]1CCCCO[C@H](CN(C)Cc2ccc3c(c2)OCO3)[C@@H](C)CN([C@@H](C)CO)C(=O)c2cc(NS(=O)(=O)c3ccc(Cl)cc3)ccc2O1 | inactive
4 | C[C@@H]1CCCCO[C@@H](CN(C)Cc2ccc(Cl)c(Cl)c2)[C@H](C)CN([C@@H](C)CO)C(=O)c2cc(NC(=O)Nc3ccc(C(F)(F)F)cc3)ccc2O1 | active
5 | CC#CC(=O)NS(=O)(=O)c1ccccc1 | inactive
6 | COC(=O)C1=C(C)NC(C)=C(C(=O)NCCCN2CCC(c3ccccc3)(c3ccccc3)CC2)[C@@H]1c1ccc([N+](=O)[O-])cc1 | active
7 | C[C@H]1CN([C@@H](C)CO)C(=O)c2c(c3ccccc3n2C)-c2ccccc2CO[C@H]1CN(C)CC1CCCCC1 | inactive
8 | Cc1ccc(S[C@]2(C(=O)NC(C)C)CC(=O)N(Cc3ccccc3Cl)[C@@H]2c2ccc(CO)cc2)cc1 | inactive
9 | C[C@@H]1CCCCO[C@@H](CN(C)C(=O)C2CCCCC2)[C@@H](C)CN([C@@H](C)CO)C(=O)c2cc(NS(=O)(=O)c3ccc(F)cc3)ccc2O1 | inactive
10 | CCCNC(=O)N(C)C[C@@H]1Oc2cc(C#Cc3ccccn3)ccc2S(=O)(=O)N([C@H](C)CO)C[C@H]1C | inactive
11 | Cn1cnc(=N)c2[nH]cnc21 | inactive
12 | C[C@@H]1CCCCO[C@H](CN(C)Cc2ccc(C(F)(F)F)cc2)[C@@H](C)CN([C@@H](C)CO)C(=O)c2cc(NC(=O)Nc3ccc4c(c3)OCO4)ccc2O1 | active
13 | CC(C)NC(=O)Nc1cccc2c1O[C@H](CN(C)C(=O)NC1CCCCC1)[C@@H](C)CN([C@@H](C)CO)C2=O | inactive
14 | CNc1ncnc2c1ncn2[C@@H]1O[C@H](CO)[C@@H](O)[C@H]1O | inactive
15 | C#CCN(O[C@@H](/C=C/[C@@H](O)CCn1cc(-c2cccc(/C=C/C(=O)NO)c2)nn1)C1CC1)[C@@H](Cc1ccccc1)C(=O)OC | inactive
16 | O=C(CN1CCOCC1)N[C@H]1CC[C@@H](CCNS(=O)(=O)c2ccccc2F)O[C@@H]1CO | inactive
17 | CN(C)CCCCCCNC(=O)[C@@H]1C[C@@H]2C(=O)N[C@@H](CCCC[N+](C)(C)C)C(=O)N2[C@@H]1c1cccc(OCCO)c1 | inactive
18 | CO[C@H]1CN(C)C(=O)c2cc(NC(=O)c3ccccc3)ccc2OC[C@@H](C)N(C(=O)CN(C)C)C[C@H]1C | inactive
19 | CC(C)NC(=O)Nc1ccc2c(c1)CC(=O)N([C@@H](C)CO)C[C@H](C)[C@@H](CN(C)Cc1ccc(C(=O)O)cc1)O2 | inactive
20 | C[C@H](CO)N1C[C@H](C)[C@H](CN(C)C(=O)CCC(F)(F)F)OCCCC[C@H](C)Oc2ccc(NC(=O)Cc3ccccc3)cc2C1=O | inactive
21 | C[C@@H]1CN([C@H](C)CO)C(=O)CCCn2cc(nn2)CO[C@@H]1CN(C)S(=O)(=O)c1ccccc1C#N | inactive
22 | COc1ccc(C#Cc2ccc3c(c2)O[C@H](CN(C)C(C)=O)[C@@H](C)CN([C@@H](C)CO)S3(=O)=O)cc1 | inactive
23 | CC(=O)NCCCC[C@@H]1NC(=O)[C@@H]2C[C@H](C(=O)NCCCCCN)[C@H](c3ccc(O)cc3)N2C1=O | inactive

Row | Compound | cytotoxicity call
24 | C[C@@H]1CN([C@H](C)CO)C(=O)c2cccc(NS(=O)(=O)c3ccc(F)cc3)c2O[C@H]1CN(C)S(=O)(=O)c1cn(C)cn1 | inactive
25 | C[C@@H]1CN([C@@H](C)CO)C(=O)c2cc(NC(=O)Nc3ccc(C(F)(F)F)cc3)ccc2O[C@@H]1CN(C)CC1CCCCC1 | active
26 | C[C@@H]1CN([C@@H](C)CO)C(=O)c2cc(NC(=O)CCCN(C)C)ccc2O[C@@H](C)CCCCO[C@@H]1CN(C)S(=O)(=O)c1cn(C)cn1 | inactive
27 | C[C@H](CO)N1C[C@H](C)[C@@H](CN(C)Cc2ccccc2)Oc2ccc(NC(=O)CCCCCC(=O)Nc3ccccc3N)cc2C1=O | inactive
28 | C[C@@H]1CCCCO[C@@H](CN(C)C(=O)CCC(F)(F)F)[C@H](C)CN([C@H](C)CO)C(=O)c2cc(NC(=O)C3CCCCC3)ccc2O1 | inactive
29 | C[C@@H]1CCCCO[C@H](CN(C)C(=O)Cc2ccccc2)[C@@H](C)CN([C@H](C)CO)C(=O)c2cc(NC(=O)Nc3ccc(F)cc3)ccc2O1 | inactive
30 | COc1ccc(C=CC(=O)c2ccccc2)cc1 | active
31 | C[C@@H]1CN([C@H](C)CO)C(=O)c2cc(NC(=O)C3CCCCC3)ccc2O[C@@H]1CN(C)Cc1ccc(Oc2ccccc2)cc1 | active
32 | C[C@H](CO)N1C[C@H](C)[C@H](CN(C)S(C)(=O)=O)Oc2ccc(NC(=O)Nc3ccc(C(F)(F)F)cc3)cc2CC1=O | inactive
33 | C[C@@H]1CN([C@H](C)CO)C(=O)c2cc(NC(=O)Nc3ccc(F)cc3)ccc2O[C@@H](C)CCCCO[C@H]1CN(C)C(=O)Nc1ccc(F)cc1 | active
34 | CCCNC(=O)N1C[C@H](O)COC[C@H]2O[C@@H](CC(=O)N3CCN(C)CC3)CC[C@@H]21 | inactive
35 | C[C@@H]1CCCCO[C@@H](CN(C)CC2CC2)[C@H](C)CN([C@H](C)CO)C(=O)c2cc(NC(=O)Nc3ccc(C(F)(F)F)cc3)ccc2O1 | inactive
36 | C[C@H]1CN([C@@H](C)CO)C(=O)c2cc(NC(=O)Cn3cnnn3)ccc2O[C@@H]1CN(C)S(=O)(=O)c1ccc(Cl)cc1 | inactive
37 | COc1ccc(NC(=O)Nc2ccc3c(c2)CC(=O)N([C@H](C)CO)C[C@H](C)[C@H](CN(C)Cc2ccc(Cl)c(Cl)c2)O3)cc1 | active
38 | C[C@@H]1CN([C@@H](C)CO)C(=O)c2cc(NC(=O)Cn3cnnn3)ccc2O[C@@H]1CN(C)C(=O)Nc1cccc2ccccc12 | inactive
39 | Cc1noc(C)c1NC(=O)Nc1ccc2c(c1)C(=O)N([C@H](C)CO)C[C@H](C)[C@H](CN(C)S(=O)(=O)c1cccs1)OCCCC[C@@H](C)O2 | inactive
40 | C[C@H]1CN([C@@H](C)CO)C(=O)CCCn2nncc2CO[C@H]1CN(C)S(=O)(=O)c1ccc(Oc2ccccc2)nc1 | inactive
41 | COc1cccc(NC(=O)N[C@@H]2C=C[C@@H](CC(=O)N3CCOCC3)O[C@@H]2CO)c1 | inactive
42 | C[C@@H]1CCCCO[C@H](CN(C)Cc2ccc(C(=O)O)cc2)[C@H](C)CN([C@@H](C)CO)C(=O)c2cc(NC(=O)Nc3cccc4ccccc34)ccc2O1 | inactive
43 | C[C@H]1CN([C@@H](C)CO)C(=O)c2cc(C3=CCCC3)cnc2O[C@@H]1CN(C)C(=O)Nc1ccc(C(F)(F)F)cc1 | inactive
44 | C[C@@H]1CCCCO[C@H](CN(C)CC2CCCCC2)[C@@H](C)CN([C@H](C)CO)C(=O)c2cc(NC(=O)CCC(F)(F)F)ccc2O1 | inactive
45 | NC(=O)N/N=C/c1ccc([N+](=O)[O-])o1 | inactive
46 | C[C@H]1CCCCO[C@H](CN(C)C(=O)C2CCCCC2)[C@@H](C)CN([C@@H](C)CO)C(=O)c2cc(NS(=O)(=O)c3ccc(F)cc3)ccc2O1 | inactive

Row | Compound | cytotoxicity call
47 | F[C@H]1CCNC1 | inactive
48 | Cc1noc(C)c1NC(=O)Nc1ccc2c(c1)CC(=O)N([C@@H](C)CO)C[C@@H](C)[C@H](CN(C)C(=O)NC(C)C)O2 | inactive
49 | C[C@@H]1CCCCO[C@@H](CN(C)Cc2ccc3c(c2)OCO3)[C@H](C)CN([C@H](C)CO)C(=O)c2cc(NC(=O)c3ccccc3)ccc2O1 | inactive
50 | CC(=O)N(O)CCCCNC(=O)CCC(=O)N(O)CCCCCNC(=O)CCC(=O)N(O)CCCCCN | inactive
51 | C[C@@H]1CN([C@H](C)CO)C(=O)c2cccc(NC(=O)c3ccncc3)c2O[C@@H]1CN(C)S(=O)(=O)c1cn(C)cn1 | inactive
52 | COc1ccc(NC(=O)Nc2ccc3c(c2)C(=O)N([C@@H](C)CO)C[C@H](C)[C@H](CN(C)Cc2ccc(Cl)c(Cl)c2)O3)cc1 | active
53 | Cc1[nH]c(=O)[nH]c(=O)c1S(=O)(=O)N1CCN(c2ccccc2)CC1 | inactive
54 | Cc1ccc(S(=O)(=O)Nc2ccc3c(c2)C(=O)N([C@H](C)CO)C[C@H](C)[C@@H](CN(C)C(=O)Nc2ccc(C(F)(F)F)cc2)OCCCC[C@@H](C)O3)cc1 | inactive
55 | Cc1ccc2sc(N(CCCN(C)C)C(=O)c3ccc(S(=O)(=O)N(C)Cc4ccccc4)cc3)nc2c1C | active
56 | O=C1N[C@H](Cc2ccccc2)COC(=O)[C@@H](Cc2ccc(F)cc2)CCC=CC[C@@H]1CC(=O)N(CCO)Cc1ccccc1 | inactive
57 | O=C(C[C@H]1C[C@H]2c3cc(NS(=O)(=O)c4ccc(F)cc4)ccc3O[C@H]2[C@H](CO)O1)NCc1ccccc1 | inactive
58 | C[C@@H]1CN([C@@H](C)CO)C(=O)c2ccccc2-c2ccccc2CO[C@@H]1CN(C)S(=O)(=O)c1cn(C)cn1 | inactive
59 | CN1CCN(C(=O)C[C@H]2CC[C@@H]3[C@H](COC[C@H](O)CN3S(=O)(=O)c3cccc(F)c3)O2)CC1 | inactive
60 | Cc1noc(C)c1NC(=O)Nc1ccc2c(c1)C(=O)N([C@H](C)CO)C[C@H](C)[C@@H](CN(C)S(=O)(=O)c1ccccc1)OCCCC[C@@H](C)O2 | inactive
61 | COC(=O)c1cccc(C(=O)OC)n1 | inactive
62 | C[C@@H]1CCCCO[C@@H](CN(C)CC2CCCCC2)[C@H](C)CN([C@@H](C)CO)C(=O)c2cc(NS(=O)(=O)c3ccc(Cl)cc3)ccc2O1 | inactive
63 | C[C@H](CO)N1C[C@H](C)[C@H](CN(C)C(=O)Nc2ccc(C(C)(C)C)cc2)OCc2cnnn2CCCC1=O | inactive
64 | Cc1ccc(S(=O)(=O)Nc2ccc3c(c2)C(=O)N([C@H](C)CO)C[C@H](C)[C@@H](CN(C)Cc2ccc(-c4ccccc4)cc2)O3)cc1 | inactive
65 | CCCNC(=O)N1C[C@H](O)COC[C@H]2O[C@H](CC(=O)NCCCN3CCOCC3)CC[C@@H]21 | active
66 | CNC(=O)C[C@H]1CC[C@@H]2[C@H](COC[C@@H](O)CN2C(=O)c2ccccn2)O1 | inactive
67 | CN(C)C(=O)CN1CCC2(CC1)CN(CCn1cccn1)C(=O)CO2 | inactive
68 | COc1ccc(CN(C)C[C@@H]2Oc3ccc(NS(=O)(=O)c4c(C)noc4C)cc3CC(=O)N([C@H](C)CO)C[C@@H]2C)cc1 | inactive
